PubChem BioAssay (EPA / NIEHS)
Records with an inconclusive call do not appear. Some compounds were tested as several samples or in several runs, with calls that do not always agree. Activity calls are given as the source filed them. Rule for the calls, unless noted: active = hit-call score of the fitted dose curve at least 0.9, where 1 is the maximum; inconclusive = response in the unintended direction; inactive = score below 0.9.

Legend:
[1] = TOX21_p53_BLA_p2_viability: Viability Assessment in the Tox21 HCT-116 p53 Agonism Beta-lactamase Assay, Phase 2 (AID 2283591);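 note: compound exposure lasted 16 h at 37 °C; actives lower the ATP signal meaning cytotoxicity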
Outline: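 HCT116 p53-bla cells, 4000/well, dosed after 5 h plating (217-fold dilution of DMSO stocks) and incubated 16 h at 37C. Viability taken as cellular ATP by CellTiter-Glo luminescence after 30 min RT; signal loss marks cytotoxicity.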

[2] = target: Cellular tumor antigen p53 (Homo sapiens) (UniProt P04637); experiment: TOX21_p53_BLA_p2_ratio: Tox21 HCT-116 p53 Agonism Beta-lactamase Assay, Ratio, Phase 2 (AID 2283592)
Chain of Cellular tumor antigen p53 (Homo sapiens) (P04637 whole entry, looked up): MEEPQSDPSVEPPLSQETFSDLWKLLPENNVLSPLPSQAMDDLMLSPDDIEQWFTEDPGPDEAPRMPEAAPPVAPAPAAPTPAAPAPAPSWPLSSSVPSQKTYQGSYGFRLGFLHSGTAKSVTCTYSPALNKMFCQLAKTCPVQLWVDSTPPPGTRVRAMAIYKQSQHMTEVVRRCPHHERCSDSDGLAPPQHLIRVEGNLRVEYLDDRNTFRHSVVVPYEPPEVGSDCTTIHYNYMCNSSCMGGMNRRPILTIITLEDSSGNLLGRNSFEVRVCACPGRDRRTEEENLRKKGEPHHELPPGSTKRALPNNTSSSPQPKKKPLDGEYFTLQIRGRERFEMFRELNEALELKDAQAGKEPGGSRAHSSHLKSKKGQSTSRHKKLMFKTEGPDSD
Outline: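 Human colon HCT116 cells with an inducible p53 beta-lactamase reporter are exposed to test chemicals for 16 h at 37C. Reporter induction is read as the 460/530 nm emission ratio after CCF4-AM loading, normalized to DMSO.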

[3] = TOX21_p53_BLA_p3_viability: Viability Assessment in the Tox21 HCT-116 p53 Agonism Beta-lactamase Assay, Phase 3 (AID 2283593);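 note: cells exposed to compound for 16 h before reading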
Outline: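 HCT116 cells, 4000/well, dosed 5 h after plating by pin transfer (217-fold dilution from DMSO stock) and incubated 16 h at 37C, 5% CO2. Viability read as ATP luminescence with CellTiter-Glo after 30 min at room temperature.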

[4] = target: Cellular tumor antigen p53 (Homo sapiens) (UniProt P04637); experiment: TOX21_p53_BLA_p3_ratio: Tox21 HCT-116 p53 Agonism Beta-lactamase Assay, Ratio, Phase 3 (AID 2283596)
Outline: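 HCT116 p53-bla cells (4000/well) given compound in DMSO (217-fold dilution) after 5 h, incubated 16 h at 37C. CCF4-AM substrate 2 h at room temperature; 460/530 nm emission ratio, gain fitted against DMSO.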

[5] = TOX21_p53_BLA_p4_viability: Viability Assessment in the Tox21 HCT-116 p53 Agonism Beta-lactamase Assay, Phase 4 (AID 2283597);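 note: hits lower the luminescence signal meaning cytotoxicity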
Outline: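 Luminescent ATP readout (CellTiter-Glo, 30 min, room temperature) in the same wells as the p53 bla ratio. HCT116 cells were treated for 16 h at 37C with DMSO-dissolved compounds.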

[6] = target: Cellular tumor antigen p53 (Homo sapiens) (UniProt P04637); experiment: TOX21_p53_BLA_p5_ratio: Tox21 HCT-116 p53 Agonism Beta-lactamase Assay, Ratio, Phase 5 (AID 2283599)
Outline: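 HCT-116 p53-bla cells (4000/well) plated 5 h, dosed with compound (217-fold DMSO dilution) for 16 h at 37 C; CCF4-AM substrate 2 h at room temperature. Activity is the 460/530 nm emission ratio (405 nm excitation), fitted in gain-of-signal direction versus DMSO.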

[7] = target: Cellular tumor antigen p53 (Homo sapiens) (UniProt P04637); experiment: TOX21_p53_BLA_p4_ratio: Tox21 HCT-116 p53 Agonism Beta-lactamase Assay, Ratio, Phase 4 (AID 2283601)
Outline: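 HCT-116 p53 beta-lactamase reporter cells (4000/well) preincubated 5 h, then compound (217-fold dilution of DMSO stock) for 16 h at 37C. CCF4-AM substrate added 2 h at room temperature; 460/530 nm emission ratio fitted upward versus DMSO.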

[8] = TOX21_p53_BLA_p5_viability: Viability Assessment in the Tox21 HCT-116 p53 Agonism Beta-lactamase Assay, Phase 5 (AID 2283600)
Outline: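 Seeded cells (4000/well) settle 5 h before compound addition. Plates then incubate 16 h at 37C, receive FRET substrate for 2 h, and finally CellTiter-Glo, with luminescence measured after a 30 min room-temperature incubation.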

PGR (gene 5241) [9] = target: PGR (gene 5241) (UniProt P06401); experiment: TOX21_PR_BLA_Followup_Agonist_ratio: Tox21 HEK293 Progesterone Receptor (PR) Agonism Beta-lactamase Follow-Up Assay, Ratio (AID 2283933)
Chain of PGR (gene 5241) (P06401 whole entry, looked up): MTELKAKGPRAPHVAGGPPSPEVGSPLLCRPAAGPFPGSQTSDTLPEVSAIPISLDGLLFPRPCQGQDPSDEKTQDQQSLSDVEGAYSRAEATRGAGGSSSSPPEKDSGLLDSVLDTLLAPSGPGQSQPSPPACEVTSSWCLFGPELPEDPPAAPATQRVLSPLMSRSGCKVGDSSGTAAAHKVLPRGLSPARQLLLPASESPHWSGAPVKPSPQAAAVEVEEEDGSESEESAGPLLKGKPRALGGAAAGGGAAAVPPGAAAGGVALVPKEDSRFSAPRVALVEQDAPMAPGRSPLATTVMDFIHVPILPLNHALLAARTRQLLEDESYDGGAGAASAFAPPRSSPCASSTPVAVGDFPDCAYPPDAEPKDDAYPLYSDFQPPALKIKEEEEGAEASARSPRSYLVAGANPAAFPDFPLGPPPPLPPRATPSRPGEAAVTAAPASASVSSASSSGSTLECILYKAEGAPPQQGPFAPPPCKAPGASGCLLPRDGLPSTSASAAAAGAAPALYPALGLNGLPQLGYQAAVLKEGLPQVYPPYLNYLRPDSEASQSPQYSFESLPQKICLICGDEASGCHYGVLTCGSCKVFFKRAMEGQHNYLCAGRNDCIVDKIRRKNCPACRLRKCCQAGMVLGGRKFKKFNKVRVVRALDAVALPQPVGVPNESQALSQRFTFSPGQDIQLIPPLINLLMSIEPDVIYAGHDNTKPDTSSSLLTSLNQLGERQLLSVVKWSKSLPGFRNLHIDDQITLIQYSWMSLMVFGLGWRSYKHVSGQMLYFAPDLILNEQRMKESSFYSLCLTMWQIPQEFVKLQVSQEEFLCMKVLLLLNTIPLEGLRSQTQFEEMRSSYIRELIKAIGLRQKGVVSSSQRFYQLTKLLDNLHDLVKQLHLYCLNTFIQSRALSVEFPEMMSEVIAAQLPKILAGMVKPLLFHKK
Outline: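 HEK293T PR-UAS-bla, 2% CS-FBS; 6 hr preincubation, cpd/DMSO pinned, 16 hr 37C/5% CO2; LiveBLAzer B/G 2 hr RT; FRET ch2/ch1 ratio, agonist direction vs DMSO. Viability by CellTiter-Glo in same wells.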

PGR (gene 5241) [10] = target: PGR (gene 5241) (UniProt P06401); experiment: TOX21_PR_BLA_Followup_Antagonist_ratio: Tox21 HEK293 Progesterone Receptor (PR) Antagonism Beta-lactamase Follow-Up Assay, Ratio (AID 2283934)
Outline: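 HEK293T PR-UAS-bla, 2% CS-FBS; 6 hr plating, then cpd + R5020 (1 nM final), 16 hr 37C/5% CO2. B/G FRET substrate 2 h RT. Ratio ch2/ch1 vs DMSO; CellTiter-Glo viability multiplexed, autofluorescence checked.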

[11] = TOX21_PR_BLA_Followup_Agonist_viability: Viability Assessment in the Tox21 HEK293 Progesterone Receptor (PR) Agonism Beta-lactamase Follow-Up Assay (AID 2283935);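 note: cells exposed to compound for 16 hr at 37 °C; signal loss means lower viability so actives are cytotoxic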
Outline: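 HEK293T PR-UAS-bla, 3,000 cells/well, 2% CS-FBS; 6 hr pre-incubation; cpd in DMSO, 16 hr 37C; LiveBLAzer 2 hr RT, then CellTiter-Glo 30 min RT, luminescence. Decrease = lost viability.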

[12] = TOX21_PR_BLA_Followup_Antagonist_viability: Viability Assessment in the Tox21 HEK293 Progesterone Receptor (PR) Antagonism Beta-lactamase Follow-Up Assay (AID 2283936);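 note: hits lower the luminescence signal meaning cytotoxicity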
Outline: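 PR-UAS-bla HEK293T cells (3,000/well, 2% charcoal-stripped FBS) given compound plus R5020 agonist, 16 h at 37C. CellTiter-Glo added after bla read, 30 min at room temperature; luminescence loss indicates cytotoxicity.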

PGR (gene 5241) [13] = target: PGR (gene 5241) (UniProt P06401); experiment: TOX21_PR_LUC_Followup_Agonist: Tox21 HEK293 Progesterone Receptor (PR) Agonism Luciferase Follow-Up Assay (AID 2283937; active = hit-call score of the fitted dose curve at least 0.9, where 1 is the maximum; inactive = score below 0.9)
Outline: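 Cells: HEK293-PR-A-luc, 3,000/well, 10% charcoal-stripped FBS assay medium. Compound added after 5 h; 16 h, 37C, 0% CO2. ONE-Glo luciferase, luminescence. Positive fit vs DMSO.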

PGR (gene 5241) [14] = target: PGR (gene 5241) (UniProt P06401); experiment: TOX21_PR_LUC_Followup_Antagonist: Tox21 HEK293 Progesterone Receptor (PR) Antagonism Luciferase Follow-Up Assay (AID 2283938);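 note: curve fitted upward as signal gain over DMSO baseline despite antagonist label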
Outline: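 Luciferase reporter in HEK293-PR-A-luc cells: 16 h compound treatment at 37C, ONE-Glo luminescence detection, DMSO as negative control and baseline.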

[15] = TOX21_PR_LUC_Followup_Agonist_viability: Viability Assessment in the Tox21 HEK293 Progesterone Receptor (PR) Agonism Luciferase Follow-Up Assay (AID 2283941);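 note: loss of signal means cytotoxicity so actives lower viability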
Outline: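 Cells were kept 5 days in charcoal-stripped serum medium before plating HEK293-PR-A-luc at 3,000 cells/well. After 5 h they received DMSO-dissolved compound and incubated 16 h at 37C. Viability was taken from CellTiter-Glo ATP luminescence.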

[16] = CCTE_Harrill_HTTr_Viability_MCF7: CCTE's 6-hour Cell Viability Assessment for the High-Throughput Transcriptomics (HTTr) Platform, in MCF-7 cells cultured in DMEM + 10% fetal bovine serum, Harrill Lab (AID 2284010; active = hit-call score of the fitted dose curve at least 0.9, where 1 is the maximum; inactive = score below 0.9)
Outline: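 Cells were dosed with chemicals in an eight-point dilution series, imaged 6 hours later for propidium iodide uptake, and the endpoint was analyzed by bidirectional fitting against DMSO as negative control.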

[17] = CCTE_Harrill_HTTr_Apoptosis_MCF7: CCTE's 6-hour Apoptosis Assessment for the High-Throughput Transcriptomics (HTTr) Platform, in MCF-7 cells cultured in DMEM + 10% fetal bovine serum, Harrill Lab (AID 2284011; active = hit-call score of the fitted dose curve at least 0.9, where 1 is the maximum; inactive = score below 0.9)
Outline: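 Apoptosis in MCF-7 cells grown in DMEM with 10% fetal bovine serum was scored after a six hour exposure by high content imaging of caspase-3/7 activation (CellEvent Caspase 3/7 Green), with DMSO serving as negative control and baseline.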

[18] = TOX21_PR_LUC_Followup_Antagonist_viability: Viability Assessment in the Tox21 HEK293 Progesterone Receptor (PR) Antagonism Luciferase Follow-Up Assay (AID 2283940)
Outline: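 Multiplexed viability counter-screen: after 5 days in charcoal-stripped-FBS medium, HEK293-PR-A-luc cells are plated, pinned with DMSO-dissolved compounds for 16 h at 37C, and ATP content is quantified luminescently via CellTiter-Glo.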

Measured: AC50

Clc1ccc(-c2ccc(Cl)c(Cl)c2Cl)c(Cl)c1Cl
inactive: [1] | [2] | [3] | [4] | [5] | [6] | [7]

CC(=O)[O][Sn]([c]1ccccc1)([c]1ccccc1)[c]1ccccc1
active: [1] 2.52 µM | [2] 6.42 µM | [3] 2.87 µM | [4] 17.7 µM | [5] 2.42 µM | [8] 11.2 µM | [7] 8.98 µM

ClC(Br)Br
inactive: [1] | [2] | [3] | [4] | [5] | [6] | [7]

O=C(O)c1nn(Cc2ccc(Cl)cc2Cl)c2ccccc12
active: [7] 81.2 µM
inactive: [1] | [2] | [3] | [4] | [5] | [6] | [8] | [7]

O=[N+]([O-])C(Br)Br
inactive: [1] | [2] | [3] | [4] | [6] | [8] | [7]

COc1ccc2c(c1OC)CN1CCc3cc4c(cc3C1C2)OCO4 (stereo not given)
active: PGR (gene 5241) [10] 5.55 µM | PGR (gene 5241) [14] 11.5 µM
not listed: [6] | [7] | [16] | [17] | [18]
inactive: all other assays above

C[C@@H](CO)NC(=O)[C@@H]1C=C2c3cccc4[nH]cc(c34)C[C@H]2N(C)C1
inactive: [1] | [2] | [3] | [4] | [6] | [8] | [7]

O=C(O)CC(Cl)C(=O)O (stereo not given)
active: [2] 57.3 µM
inactive: [1] | [3] | [4] | [6] | [8] | [7]

CC(C)CCON=O
inactive: [1] | [2] | [3] | [4] | [6] | [8] | [7]

COc1cc(N)c(Cl)cc1C(=O)NC1CN2CCC1CC2 (stereo not given)
inactive: [1] | [2] | [3] | [4] | [5] | [7]

C1CCC2CCCCC2C1 (stereo not given)
inactive: [1] | [2] | [3] | [4] | [6] | [7]

O=C/C=C/c1ccco1
inactive: [1] | [2] | [3] | [4] | [5] | [8] | [7]

Clc1ccccc1-c1ccccc1Cl
inactive: [1] | [2] | [4] | [6] | [7]
active: [3] 62.2 µM

COc1ccc(Cc2nccc3cc(OC)c(OC)cc23)cc1OC
inactive: [1] | [2] | [3] | [4] | [6] | [8] | [7]

CCCCCCCCCCCCCC[P+](CCCCCC)(CCCCCC)CCCCCC (tested in a mixture with another compound)
inactive: [7]
active: [1] 11.7 µM | [2] 21.4 µM | [3] 24.1 µM | [4] 33.5 µM | [6] 46.8 µM | [8] 15.2 µM

CCCC(C)(COC(N)=O)COC(=O)NC(C)C (stereo not given)
inactive: [1] | [2] | [3] | [4] | [6] | [8] | [7] | [16] | [17]

CC[N+](C)(CC)CCOC(=O)C(O)(c1ccccc1)c1ccccc1
inactive: [1] | [2] | [3] | [4] | [6] | [8] | [7]

CC(=O)Nc1cc([As](=O)(O)O)ccc1O
inactive: [1] | [2] | [3] | [4] | [5] | [7]

Oc1cccc(Cl)c1
inactive: [1] | [2] | [3] | [4] | [6] | [8] | [7]

CC(=O)O[C@H]1CC[C@@]2(C)C(=CC[C@@H]3[C@@H]2CC[C@]2(C)C(=O)CC[C@@H]32)C1
not listed: [6] | [16] | [17]
inactive: all other assays above

NC1(c2ccccc2)CCCCC1
inactive: [1] | [2] | [3] | [4] | [6] | [8] | [7]

CC(C)[N+](C)(CCC(C(N)=O)(c1ccccc1)c1ccccc1)C(C)C
inactive: [1] | [2] | [3] | [4] | [6] | [8] | [7]

O=NN1CCN(N=O)CC1
inactive: [1] | [2] | [3] | [4] | [5] | [8] | [7]
